# Data taken from PubChem BioAssay.
# This is one part of the list. The source made the active and inactive calls. Unless noted, no stated cut-off is given here; in the data, active means activity above about 50%; inactive means the rest.
# Experiments:
# [1] = NFkB reporter suppression in cystic fibrosis bronchial cells – cell-based, uHTS hits, panel, cytotoxicity readout, dose response (AID 624344); conditions: CF bronchial epithelial cells, PAF-induced NFkB reporter inhibition, with PAF, run 1; at 79 µM (top of the series)
# [2] = as above; conditions: CF bronchial epithelial cells, PAF-induced NFkB reporter inhibition, with PAF, run 2; at 79 µM (top of the series)
# [3] = target: Tumor necrosis factor receptor superfamily member 10B (Homo sapiens) (UniProt O14763); test: viability loss of caspase-8 NB7 cells with TRAIL – with/without TRAIL, luminescence panel, confirmation (AID 651596); conditions: NB7 neuroblastoma + caspase-8, TRAIL sensitization, NB7 Caspase-8, with TRAIL, mean of runs, at 10 µM, stronger effect = higher value
# Chain of Tumor necrosis factor receptor superfamily member 10B (Homo sapiens) (O14763 whole entry, looked up): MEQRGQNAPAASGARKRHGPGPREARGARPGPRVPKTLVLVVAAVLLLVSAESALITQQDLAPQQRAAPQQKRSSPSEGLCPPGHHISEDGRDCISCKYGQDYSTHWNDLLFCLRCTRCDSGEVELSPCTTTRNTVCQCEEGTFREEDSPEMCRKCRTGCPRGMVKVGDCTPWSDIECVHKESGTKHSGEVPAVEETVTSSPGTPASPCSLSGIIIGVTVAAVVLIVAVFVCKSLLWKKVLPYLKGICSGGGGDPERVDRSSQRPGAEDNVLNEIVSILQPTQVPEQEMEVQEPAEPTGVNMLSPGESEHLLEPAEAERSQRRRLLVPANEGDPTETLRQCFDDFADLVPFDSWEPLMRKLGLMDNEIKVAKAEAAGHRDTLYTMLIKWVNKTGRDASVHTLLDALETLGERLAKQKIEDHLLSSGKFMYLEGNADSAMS
# [4] = as above; conditions: NB7 neuroblastoma + caspase-8, without TRAIL, NB7 Caspase-8, without TRAIL, mean of runs, at 10 µM
# [5] = HIF-2a driven luciferase blockers, single dose – luminescence, 786-0 RCC cells, confirmation (AID 651580;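 active means mean inhibition across four replicates of at least 40 percent at the single tested concentration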); conditions: HIF-2a luciferase reporter luminescence, overnight, at 18.8 µM, stronger effect = higher value
# [6] = HIF-1a luciferase reporter signal reduction – MiaPaCa-2 cells, single concentration, counter-screen for HIF-2a inhibitor project, confirmation (AID 651589;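 active means mean inhibition of the reporter signal across four replicates at the single tested dose of 50% or more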); conditions: MiaPaCa-2 HIF-1a luciferase reporter, desferoxamine, overnight; at 18.8 µM; stronger effect = higher value
# [7] = target: 72 kDa type IV collagenase (Homo sapiens) (UniProt P08253); test: human MMP-2 inhibitors, single-point check – biochemical, fluorescence, single concentration, counter-screen for CSN deneddylation inhibitor project, confirmation (AID 720655;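 active means corrected plate-normalized z-score of 5 or more, or -5 or less, or inhibition of 15% or more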;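 further: plate controls were DMSO wells with enzyme for no effect and buffer wells lacking MMP-2 for full effect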); conditions: recombinant MMP-2, FRET substrate fluorescence, 60 min; at 16.6 µM
# Chain of 72 kDa type IV collagenase (Homo sapiens) (P08253 whole entry, looked up): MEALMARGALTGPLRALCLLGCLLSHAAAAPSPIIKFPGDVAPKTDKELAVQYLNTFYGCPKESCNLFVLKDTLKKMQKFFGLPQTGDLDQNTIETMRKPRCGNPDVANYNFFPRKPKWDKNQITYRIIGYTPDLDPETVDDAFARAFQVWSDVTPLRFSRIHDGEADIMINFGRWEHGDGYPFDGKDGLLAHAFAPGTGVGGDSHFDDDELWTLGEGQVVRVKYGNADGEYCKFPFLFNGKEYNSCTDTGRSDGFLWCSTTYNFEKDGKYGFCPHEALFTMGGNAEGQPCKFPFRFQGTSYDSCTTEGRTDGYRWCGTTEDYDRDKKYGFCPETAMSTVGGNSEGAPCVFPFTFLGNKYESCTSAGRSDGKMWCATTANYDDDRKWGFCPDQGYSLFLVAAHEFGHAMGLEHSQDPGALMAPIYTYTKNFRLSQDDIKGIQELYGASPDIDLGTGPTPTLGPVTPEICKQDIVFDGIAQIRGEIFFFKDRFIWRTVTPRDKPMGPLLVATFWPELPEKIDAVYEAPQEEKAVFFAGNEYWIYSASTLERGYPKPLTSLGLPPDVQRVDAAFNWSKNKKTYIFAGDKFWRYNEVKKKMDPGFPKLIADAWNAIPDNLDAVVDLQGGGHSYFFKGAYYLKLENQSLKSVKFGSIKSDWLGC
# Prothrombin (Bos taurus) = Prothrombin (Bos taurus) (UniProt P00735); test: thrombin cleavage blockers, FP readout – biochemical, fluorescence polarization, single concentration, counter-screen for CSN deneddylation inhibitor project, confirmation (AID 720656;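 active means inhibition at or above a set limit, with a fluorescence interference ratio between 0.5 and a set maximum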); conditions: bovine thrombin cleavage of Ub4-pepOG, at 16.6 µM, stronger effect = higher value
# Chain of Prothrombin (Bos taurus) (P00735 whole entry, looked up): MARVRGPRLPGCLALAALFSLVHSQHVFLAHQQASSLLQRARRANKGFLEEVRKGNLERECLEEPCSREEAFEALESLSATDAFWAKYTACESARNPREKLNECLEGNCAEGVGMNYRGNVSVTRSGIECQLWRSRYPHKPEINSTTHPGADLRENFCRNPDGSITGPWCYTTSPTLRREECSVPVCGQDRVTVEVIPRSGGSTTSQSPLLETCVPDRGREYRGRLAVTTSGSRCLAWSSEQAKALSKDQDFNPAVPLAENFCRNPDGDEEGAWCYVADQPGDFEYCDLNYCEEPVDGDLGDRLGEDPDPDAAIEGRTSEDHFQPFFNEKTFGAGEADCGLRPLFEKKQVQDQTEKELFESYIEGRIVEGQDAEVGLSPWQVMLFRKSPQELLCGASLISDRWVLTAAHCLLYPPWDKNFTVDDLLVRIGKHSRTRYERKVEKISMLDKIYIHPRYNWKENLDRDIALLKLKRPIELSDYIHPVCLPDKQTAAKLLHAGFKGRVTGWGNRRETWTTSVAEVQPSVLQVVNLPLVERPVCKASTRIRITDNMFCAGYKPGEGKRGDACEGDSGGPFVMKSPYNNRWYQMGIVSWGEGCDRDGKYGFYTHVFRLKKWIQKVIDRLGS
structure (smiles),measurement,setting,value
CC(=O)c1c(C)n(C2CCCCC2)c2ccc(O)cc12,inhibition,[1],95.6%
same,inhibition,[2],102%
NC(=O)c1c(Br)n(C2OC(CO)C(O)C2O)c2ncnc(N)c12 (centres undefined),inhibition,[1],106%
same,inhibition,[2],116%
COc1ccc2c(c1)[nH]c1c(C)nccc12,inhibition,[1],113%
same,inhibition,[2],97.6%
O=c1[nH]c2ccccc2n1C1CCN(C(c2cc3ccccc3o2)c2nnnn2-c2ccc3c(c2)OCCO3)CC1 (centres undefined),inhibition,[1],103%
same,inhibition,[2],104%
same,activity,[3],81.4%
same,activity,[4],83.5%
COc1ccc(-[n+]2c(-c3ccccc3)cc(-c3ccc(C)cc3)cc2-c2ccccc2)cc1,activity,[3],74.3%
same,activity,[4],64.8%
COC1C(O)C(C)OC(OC2CCC3(C=O)C(CCC4C3CCC3(C)C(C5=CC(=O)OC5)CCC43O)C2)C1O (centres undefined),inhibition,[5],40% (inactive)
same,inhibition,[6],105% (active)
same,activity,[3],85.2%
same,activity,[4],91.8%
COc1ccc(-n2nnnc2C(CCSC)N2CCC(n3c(=O)[nH]c4ccccc43)CC2)cc1 (centres undefined),inhibition,[1],97.9%
same,inhibition,[2],108%
COc1ccc(Oc2cc(NC(=O)c3nn(C)cc3[N+](=O)[O-])cc([N+](=O)[O-])c2)cc1,inhibition,[1],113%
same,inhibition,[2],101%
same,activity,[3],94.2%
same,activity,[4],97.4%
COc1ccc(C(c2nnnn2-c2ccc(OC)cc2)N2CCC(n3c(=O)[nH]c4ccccc43)CC2)cc1 (centres undefined),inhibition,[1],98.8%
same,inhibition,[2],103%
N#Cc1c(Br)n(C2OC(CO)C(O)C2O)c2ncnc(N)c12 (centres undefined),inhibition,[1],106%
same,inhibition,[2],107%
COc1ccc(-n2nnnc2C(c2cccs2)N2CCC(n3c(=O)[nH]c4ccccc43)CC2)cc1 (centres undefined),inhibition,[1],102%
same,inhibition,[2],102%
COc1cc2c(c(OC)c1OC)-c1ccc(O)cc1C(NC(C)=O)CC2 (centres undefined),inhibition,[1],-101%
same,inhibition,[2],0.843%
CCC(C)(O)C(=O)OC1C(=O)OC2CC3C(C)=CC(=O)C(O)C3(C)C3C4(O)OCC23C1C(C)C4O (centres undefined),inhibition,[5],55.2% (active)
same,inhibition,[6],101% (active)
CC1OC(OC2C=C3CCC4C(CCC5(C)C(c6ccc(=O)oc6)CCC45O)C3(C)CC2)C(O)C(OC2OC(CO)C(O)C(O)C2O)C1O (centres undefined),activity,[3],83.1%
same,activity,[4],91.9%
CN(C)C(=O)Oc1ccc(OCc2nc3ccccc3[nH]2)cc1,activity,[3],75.7%
same,activity,[4],78.1%
CC(=O)OCC12CC(OC(=O)CC(C)C)C(C)=CC1OC1C(O)C(OC(C)=O)C2(C)C12CO2 (centres undefined),activity,[3],93%
same,activity,[4],97.6%
CCOC(=O)[C@]12Cc3cc(Cl)ccc3[C@H]1N(Cc1ccccc1)C(=O)c1cc(OC)ccc12,activity,[3],91.9%
same,activity,[4],97.9%
CCOC(=O)[C@]12Cc3cc(C)ccc3[C@H]1N(C1CCCCC1)C(=O)c1ccccc12,activity,[3],95.3%
same,activity,[4],96.5%
CN(C)CC(C(=O)Cc1ccccc1)c1ccccc1 (centres undefined),activity,[3],37.9%
same,activity,[4],96.3%
Cc1cccc(C)c1-n1nnnc1C(CCc1ccccc1)N1CCC(n2c(=O)[nH]c3ccccc32)CC1 (centres undefined),activity,[3],90.2%
same,activity,[4],82%
CC1CCOC(=O)C=CC=CC(=O)OC2CC3OC4C5OC5(C)C(O)CC4(COC(=O)C1O)C2(C)C31CO1 (centres undefined),activity,[3],93.7%
same,activity,[4],97.2%
Cc1nc2cc(C(F)(F)F)ccc2n1C1CCN(Cc2nnnn2Cc2ccc3c(c2)OCO3)CC1,activity,[3],53%
same,activity,[4],54.3%
CNC(=O)O/N=C(\N)Cc1csc2ccc(Cl)cc12,activity,[3],87.3%
same,activity,[4],91.2%
COc1ccc(CC2NCC(O)C2OC(C)=O)cc1 (centres undefined),activity,[3],90.1%
same,activity,[4],93.8%
CC(C)(O)/C=C/C(=O)C(C)(O)C1C(O)CC2(C)C3CC=C4C(C=C(O)C(=O)C4(C)C)C3(C)C(=O)CC12C (centres undefined),activity,[3],46.5%
same,activity,[4],81.1%
C=CCn1c(O)c(C(CC)=NCc2cc(OC)cc(OC)c2)c(=O)[nH]c1=O,activity,[3],46.4%
same,activity,[4],37.5%
COC(=O)C12OCC34C(CC5C(C)=C(O)C(=O)CC5(C)C3C(O)C1O)OC(=O)C(OC(=O)/C=C(\C)C(C)C)C24 (centres undefined),activity,[3],94.8%
same,activity,[4],97.5%
CC12CCC3C(CCC4(O)CC(O)CCC34C=O)C1(O)CCC2C1=CC(=O)OC1 (centres undefined),activity,[3],82.5%
same,activity,[4],85.2%
C[C@H]1O[C@@H](OC2CC[C@]3(C=O)[C@H]4CC[C@]5(C)[C@@H](C6=CC(=O)OC6)CC[C@]5(O)[C@@H]4CC[C@]3(O)C2)CC2OC(C)(C)OC21 (some centres undefined),activity,[3],85.6%
same,activity,[4],92.4%
CNC(=O)Oc1ccc(-c2cn3cc(C)ccc3n2)cc1,activity,[3],95.7%
same,activity,[4],95.5%
CC1=CC2OC3CC4OC(=O)C=CC=CC(=O)OCCC(C)C(O)C(=O)OCC2(CC1)C4(C)C31CO1 (centres undefined),activity,[3],75.6%
same,activity,[4],80.9%
CN(C)C(=O)Oc1ccc(-c2cn3cc(Cl)ccc3n2)cc1,activity,[3],80%
same,activity,[4],85.6%
O=[N+]([O-])c1ccc(Cl)c([N+](=O)[O-])c1,activity,[3],-3.27%
same,activity,[4],54.8%
CC[C@H](C)[C@@H]1NC(=O)CNC(=O)c2csc(n2)[C@H](C(C)(C)O)OC(=O)C(C)(C)[C@H](CCCC(C)(Cl)Cl)OC(=O)c2csc1n2,activity,[3],53.5%
same,activity,[4],78.6%
CCOC(=O)[C@]12Cc3cc(Cl)ccc3[C@H]1N(C1CCCCC1)C(=O)c1ccccc12,activity,[3],98.5%
same,activity,[4],99.3%
CCOC(=O)[C@]12Cc3ccc(C)cc3[C@H]1N(C1CCCCC1)C(=O)c1cc(OC)ccc12,activity,[3],97.5%
same,activity,[4],98%
CCOc1ccc(-c2c(C)n(-c3ccc(OCC)cc3)c3[n+]2CCCCC3)cc1,activity,[3],61%
same,activity,[4],63%
CC1=CC2OC3CC4OC(=O)C=CC=CC(=O)OCCC(C)C(O)C(=O)OCC2(CC1O)C4(C)C31CO1 (centres undefined),activity,[3],92.9%
same,activity,[4],96.9%
CCOC(=O)C(=CNc1ccc(C(O)(C(=O)OCC)C(F)(F)F)cc1C)C(=O)OCC (centres undefined),activity,[3],-5.97%
same,activity,[4],6.08%
CC(=O)OC1C(=O)OCC23CCC4(C)OC4C2OC2CC(OC(=O)C=CC=CC(=O)OCCC1C)C3(C)C21CO1 (centres undefined),activity,[3],89.6%
same,activity,[4],92.9%
CCCOC(=O)c1ccc(-[n+]2c(-c3ccccc3)cc(-c3ccccc3)cc2-c2ccccc2)cc1,activity,[3],74.7%
same,activity,[4],68.3%
Cc1ccc(NC(=O)CN2C(=O)CN=C(c3ccccc3)c3cc(Cl)ccc32)cc1,activity,[3],78.1%
same,activity,[4],85%
CCCCCN1C(=O)c2cc(OC)ccc2[C@@]2(C(=O)OCC)Cc3cc(Cl)ccc3[C@@H]12,activity,[3],87.2%
same,activity,[4],92.8%
C[C@]12CCC3C(CCC4=CC(O)CC[C@@]43/C=N/O)C1(O)CCC2C1=CC(=O)OC1 (some centres undefined),activity,[3],87%
same,activity,[4],92.3%
CCCCCN1C(=O)c2ccccc2[C@@]2(C(=O)OCC)Cc3cc(OC)ccc3[C@@H]12,activity,[3],47.4%
same,activity,[4],63%
Clc1ccc(C[n+]2c(-c3ccccc3)cc(-c3ccccc3)cc2-c2ccccc2)cc1,activity,[3],79.1%
same,activity,[4],65.9%
CC12CCC3C(CCC4(O)CC(O)CCC34C=NO)C1(O)CCC2C1=COC(=O)C1 (centres undefined),activity,[3],91%
same,activity,[4],92.7%
C=CCn1c(O)c(C(C)=NCc2cc(OC)cc(OC)c2)c(=O)[nH]c1=O,activity,[3],79.5%
same,activity,[4],84.8%
COc1ccc(N2C(=O)/C(=C/c3ccco3)C(=O)NC2=S)cc1,inhibition,[7],38.2% (active)
same,inhibition,Prothrombin (Bos taurus),24.5% (active)
